Data reported in PubChem BioAssay.
Where “and” joins values, the source holds several entries; their conditions need not be identical. Equal values may be shown once. Calls of active or inactive are those of the source. Unless noted, how the calls were made is not given here.

Assays:
[1] = stimulators of nuclear beta-catenin in C2C12, primary screen, imaging, WNT3A-conditioned medium, mouse C2C12, NPC library (AID 1117326; in the data active means nuclear beta-catenin stimulation mostly above about 4.2%, no sharp cut-off; inactive means mostly below about 10%); conditions: stronger effect = higher value
[2] = stimulators of insulin release from INS-1E, primary screen, cell-based, 5 mM glucose, NPC library (AID 1117329;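 active means compound raises insulin release from rat beta cells at 5 mM glucose, no numeric limit stated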); conditions: rat INS-1E insulin secretion, at 10 µM, stronger effect = higher value
[3] = growth inhibition of GSK3B-pretreated HCT116 cells – cell-based, CellTiter-Glo, 0.2 to 20 µM (AID 1117336;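 active means compounds lowering colon cancer cell viability after pretreatment blocking the GSK3B kinase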); conditions: HCT116 viability after GSK3B inhibitor, at 20 µM, stronger effect = higher value
[4] = inhibition of endothelial tube formation, primary screen, imaging, VEGF stimulated, CD31 staining, tube area, NPC library (AID 1117340;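 active means compound that reduces growth-factor-driven endothelial tube area in a mixed cell culture, no cutoff stated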); conditions: VEGF-stimulated ADSC/ECFC co-culture, at 10 µM, stronger effect = higher value
[5] = glucagon-like peptide 1 release enhancers, primary assay, NCI-H716 cell line, NPC library (AID 1117341;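 active means compound raises GLP1 secretion from the human gut endocrine cells, with no numeric limit stated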); conditions: NCI-H716 cells, at 10 µM, stronger effect = higher value
[6] = HCT116 colon cancer cell growth inhibition, primary screen, CellTiter-Glo luminescence, NPC library (AID 1117342;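 active means compounds that lower survival of HCT116 colon cancer cells in the luminescence readout, no numeric limit stated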); conditions: at 20 µM (top of the series)
[7] = CellTiter-Glo luminescent readout of SW480 viability loss, NPC library primary (AID 1117343;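 active means compounds that lower viability of the colon cancer cells in the luminescence readout, with no numeric limit stated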); conditions: CellTiter-Glo luminescence; at 20 µM (top of the series)
[8] = decreased DLD-1 cellular survival, CellTiter-Glo luminescent readout, NPC compound collection, primary HTS (AID 1117346;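 active means compounds that lower survival of DLD-1 colon cancer cells in the luminescence readout, no cutoff given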); conditions: DLD-1 viability, CellTiter-Glo luminescence; at 20 µM (top of the series)
[9] = system: Aerobactin synthetase IucA (Klebsiella pneumoniae, hypervirulent); assay: IucA enzyme inhibition, biochemical, LOPAC library, absorbance readout (AID 1346212); conditions: IucA enzyme assay, absorbance (OD) readout; stronger effect = lower value;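 tested at 8 µM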;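 further: 100% = no compound wells and 0% = no enzyme wells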
[10] = target: NAD(+) hydrolase SARM1 (Homo sapiens) (UniProt Q6SZW1); assay: SARM1 TIR NADase inhibitors, cell lysate, NAD-Glo luminescence (AID 1508614;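 active means compound whose remaining NAD level is above about 45 nM, limit read from the data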); conditions: SAM-TIR HEK293T lysate NADase, at 1 µM, stronger effect = higher value
[11] = liver-stage malaria parasite growth inhibition, primary screen, cell-based, HepG2, luciferase luminescence, HepG2 viability (AID 624349; in the data active means parasite load remaining mostly below about 12%, no sharp cut-off; inactive means mostly above about 10%;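 further: 100% = mean of DMSO negative control wells on the same plate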); conditions: P. berghei liver stage in HepG2, luciferase luminescence, concentration not given here; parasite load remaining: stronger effect = lower value; viability: measured here: HepG2 viability without parasites
[12] = system: Hepatitis C virus NS3 helicase; assay: HCV NS3 helicase inhibitors, primary screen, biochemical, fluorescence polarization, LOPAC1280 library (AID 687035; in the data active means inhibition above about 37%); conditions: Purified HCV NS3 helicase, Cy5-dT15 ssDNA binding fluorescence polarization; stronger effect = higher value; concentration not given here
[13] = Cy5 fluorescence quenching or enhancement artefacts, artefact control for HCV NS3 helicase inhibitor project, biochemical, LOPAC1280 (AID 687037); conditions: Cy5-DNA-NS3h complex fluorescence interference counterscreen
[14] = sensitizers of A549 cells to miR-34 induction, primary screen, imaging, A549 dox-inducible miR-34, nuclei and caspase counts (AID 1347080;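 active means compounds whose cell count with miR-34 switched on is under 0.7 times the count with it off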); conditions: A549 miR-34 inducible, Hoechst nuclei count, 48 h
[15] = survival rescue of mitochondrial mutant cells in low glucose, primary screen, MELAS cybrids, Rieske KO mouse fibroblasts, CellTiter-Glo (AID 1508586;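 active means mean z-score across replicates of 1.96 or higher in either the MELAS or the Rieske mutant cell line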;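 further: z relative to plate mean and SD of compound and empty wells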)
[16] = viability rescue of complex I mutant cybrids, primary screen, cell-based, galactose medium, ATP luminescence (AID 1645843;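 active means z-score of at least 1.8 in each of two replicates, scored against plate mean and spread of sample wells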;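 further: positive z means more ATP and so rescue of galactose-driven cybrid death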); conditions: complex I mutant cybrid cells, 72 h, stronger effect = higher value
[17] = differential killing of epithelial or mesenchymal cells, primary screen, imaging, PC-3E GFP, TEM4-18 mCherry, co-culture (AID 1345086;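 active means compounds killing one labelled cell type while sparing the other, by normalised counts and ratio limits, not self-fluorescent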;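 further: cells exposed to compound for 72 h before imaging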;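 on red/green cell ratio (normalised): normalised mesenchymal count divided by normalised epithelial count so high means epithelial killing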); conditions: imaging cell counts, at 1 µM
[18] = measured here: relative caspase fold change +Dox/-Dox
[19] = measured here: total cells with miR-34 induction, stronger effect = lower value
[20] = measured here: total cells without miR-34 induction

Chain of NAD(+) hydrolase SARM1 (Homo sapiens) (Q6SZW1 whole entry, looked up): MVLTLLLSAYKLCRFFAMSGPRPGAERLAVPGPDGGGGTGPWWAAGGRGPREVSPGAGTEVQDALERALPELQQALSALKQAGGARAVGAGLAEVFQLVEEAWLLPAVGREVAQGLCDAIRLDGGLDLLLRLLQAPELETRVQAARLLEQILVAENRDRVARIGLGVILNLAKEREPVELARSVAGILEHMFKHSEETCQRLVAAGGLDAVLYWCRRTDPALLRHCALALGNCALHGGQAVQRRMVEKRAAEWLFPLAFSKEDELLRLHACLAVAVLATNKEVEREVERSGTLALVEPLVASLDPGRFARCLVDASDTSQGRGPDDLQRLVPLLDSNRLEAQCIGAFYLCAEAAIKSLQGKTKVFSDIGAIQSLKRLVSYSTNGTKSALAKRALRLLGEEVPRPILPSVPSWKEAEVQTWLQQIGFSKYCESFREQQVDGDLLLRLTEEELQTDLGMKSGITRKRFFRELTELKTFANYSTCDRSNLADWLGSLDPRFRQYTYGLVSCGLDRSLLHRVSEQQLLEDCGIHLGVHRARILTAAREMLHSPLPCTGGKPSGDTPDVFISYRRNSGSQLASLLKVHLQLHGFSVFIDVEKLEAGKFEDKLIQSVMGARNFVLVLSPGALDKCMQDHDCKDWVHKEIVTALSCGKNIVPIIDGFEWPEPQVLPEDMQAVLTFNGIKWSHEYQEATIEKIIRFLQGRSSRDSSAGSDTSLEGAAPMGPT

C[N+]1(C)[C@@H]2CC[C@H]1CC(OC(=O)C(CO)c1ccccc1)C2 (stereo partly specified)
inactive: nuclear beta-catenin stimulation ([1]; at 10 µM) 0.5% | insulin secretion stimulation [2] 3.3% | viability decrease [3] -5.8% | tube area decrease [4] -7.8% | GLP1 secretion stimulation [5] 2.8% | inhibition of viability [6] 12.1% | viability decrease (inhibition) [7] -13.2% | viability decrease (inhibition) [8] 13.1% | remaining activity [9] 93.2% | remaining NAD [10] 10 nM
-0.7%: nuclear beta-catenin stimulation ([1]; stimulation, at 2 µM)

O=C1NCN(c2ccccc2)C12CCN(CC1COc3ccccc3O1)CC2 (stereo unspecified)
103%: viability [11]
9350 and 9690 and 10800: cell count [14, 20]
1.51: z-score ([15]; Rieske KO mouse fibroblast survival, CellTiter-Glo 72 h)
1.92 and 0.981 and 1.04: fold change [14, 18]
9490 and 8620 and 9600: cell count [14, 19]
0.8%: nuclear beta-catenin stimulation ([1]; stimulation, at 2 µM)
inactive: parasite load remaining [11] 34.8% | inhibition [12] -6% | fluorescence ratio (interference) [13] 0.9 | nuclear beta-catenin stimulation ([1]; at 10 µM) -0.5% | insulin secretion stimulation [2] 1.2% | viability decrease [3] -65.9% | tube area decrease [4] 5.4% | GLP1 secretion stimulation [5] 0.9% | inhibition of viability [6] 17.3% | viability decrease (inhibition) [7] 28.7% | viability decrease (inhibition) [8] 3.2% | remaining activity [9] 93.6% | fold change ([14]; stronger effect = lower value) 1.02 and 0.89 and 0.887 | z-score ([15]; MELAS cybrid survival, CellTiter-Glo 48 h, stronger effect = higher value) 0.415 | z-score [16] 0.48 and 0.105 and 0.78

CCOC(=O)CC(SP(=S)(OC)OC)C(=O)OCC (stereo unspecified)
1.11: normalised cell number ([17]; measured here: epithelial PC-3E GFP cell survival)
7400: cell count [14, 19]
-0.1%: nuclear beta-catenin stimulation ([1]; stimulation, at 2 µM)
8640: cell count [14, 20]
1.16: normalised cell number ([17]; measured here: mesenchymal TEM4-18 mCherry cell survival)
inactive: nuclear beta-catenin stimulation ([1]; at 10 µM) 1% | insulin secretion stimulation [2] -1.5% | viability decrease [3] -29.7% | tube area decrease [4] 18% | GLP1 secretion stimulation [5] 0.7% | inhibition of viability [6] -0.33% | viability decrease (inhibition) [7] 27% | viability decrease (inhibition) [8] -18% | red/green cell ratio (normalised) ([17]; actives lie on both sides) 1.05 | fold change ([14]; stronger effect = lower value) 0.857 | remaining NAD [10] 10 nM
0.964: fold change [14, 18]

CC[N+](CC)(CC)CC
10600: cell count [14, 20]
active: viability decrease (inhibition) [7] 95.5%
inactive: inhibition [12] 14% | fluorescence ratio (interference) [13] 1 | nuclear beta-catenin stimulation ([1]; at 10 µM) 3.6% | insulin secretion stimulation [2] 0.7% | viability decrease [3] -2% | tube area decrease [4] 1.4% | GLP1 secretion stimulation [5] -1.5% | inhibition of viability [6] -13.1% | viability decrease (inhibition) [8] 1.35% | remaining activity [9] 93.6% | fold change ([14]; stronger effect = lower value) 0.929 | z-score [16] 0.685
9810: cell count [14, 19]
1.25: fold change [14, 18]
0.6%: nuclear beta-catenin stimulation ([1]; stimulation, at 2 µM)
